Reference: the supplement of paper PMC4166925
± gives the standard deviation of the averaged measurements. The full ranking holds about 33,000 sequences; the median of “E-score (dimensionless, -0.5 to 0.5)” is about -0.049, and the highest 2% start at about 0.37. Many of the other results were omitted from the sample, so the highest values are more common in it than they were.

system: T1, PmTbr T-box DNA-binding domain (GST fusion); assay: PBM E-score of 8-mer (E-score (dimensionless, -0.5 to 0.5)); Tbr is Tbrain of the sea star Patiria miniata (Pm) or the sea urchin Strongylocentrotus purpuratus (Sp); higher = stronger binding preference; conditions: the construct has about 5 more residues each side
T1 sequence: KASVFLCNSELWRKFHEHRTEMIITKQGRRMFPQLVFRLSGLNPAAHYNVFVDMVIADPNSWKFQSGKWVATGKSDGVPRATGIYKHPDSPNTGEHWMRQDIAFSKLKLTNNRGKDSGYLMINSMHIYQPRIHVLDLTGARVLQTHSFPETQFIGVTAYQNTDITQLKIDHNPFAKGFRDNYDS
Description: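 Universal protein-binding microarray (Agilent AMADID 016060, 60-bp probes with a 35-bp variable region) incubated with 200 nM GST-fused Patiria miniata Tbr T-box DNA-binding domain (residues 272-466) in PBS pH 7.5. Scored for every ungapped 8-mer (given with its reverse complement) by the Universal PBM Analysis Suite as E-score (modified Wilcoxon-Mann-Whitney enrichment, range -0.5 to 0.5; >0.45 counts as bound) and Z-score of median probe intensity. Two replicate arrays (datasets 1 and 2).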
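Note: 200 nM protein in PBS on universal arrays averaged over duplicate arrays.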

In order of rising “PBM E-score of 8-mer” value:
1. AGATGTCC  -0.322 ± 0.016
2. ATCAATAA  -0.279 ± 0.033
3. GATAGCCA  -0.257 ± 0.028
4. ATCTTTTG  -0.2448 ± 0.0018
5. CCATTAAA  -0.239 ± 0.0035
6. ATCCATTG  -0.235 ± 0.089
7. GCTCCTGA  -0.206 ± 0.08
8. AACCTATT  -0.172 ± 0.056
9. AACCTATC  -0.165 ± 0.17
10. AACCTATG  -0.141 ± 0.019
11. TACCTATA  -0.137 ± 0.041
12. GTTCGAAA  -0.132 ± 0.091
13. CGCTTTGC  -0.129 ± 0.036
14. CGCACAGA  -0.108 ± 0.087
15. CCCATCCG  -0.108 ± 0.058
16. CCCAGGTA  -0.102 ± 0.03
17. GATCGAAC  -0.0822 ± 0.031
18. ACATCGTA  -0.0767 ± 0.038
19. ATTTCGCC  -0.0762 ± 0.14
20. CTTTCGCC  -0.0672 ± 0.025
21. AGCAGGTA  -0.0669 ± 0.01
22. AATCGCTG  -0.0604 ± 0.024
23. ACCAGGTA  -0.0585 ± 0.034
24. GACCTATC  -0.0538 ± 0.05
25. CGACTCAG  -0.0525 ± 0.0052
26. CAACGCTC  -0.0448 ± 0.0033
27. CTTTCGGA  -0.0447 ± 0.021
28. AAACCAAC  -0.0437 ± 0.062
29. CGGTGTTC  -0.0289 ± 0.062
30. CGATCTTA  -0.0203 ± 0.061
31. AACCTATA  -0.0111 ± 0.13
32. CTTTATGA  -0.00777 ± 0.018
33. CATTTTGC  -0.00766 ± 0.017
34. AGATGTTG  0.0167 ± 0.014
35. ACGCTAGT  0.036 ± 0.023
36. AACTGATG  0.0361 ± 0.047
37. GTATTCGA  0.0428 ± 0.0073
38. GAGCGAAC  0.0537 ± 0.089
39. AGATGTTC  0.0612 ± 0.07
40. ACGTGTCC  0.0892 ± 0.034
41. ATTTCGAG  0.09258 ± 0.00026
42. CGCTTCAA  0.0949 ± 0.078
43. GCACACTA  0.102 ± 0.027
44. TGCGTTAA  0.109 ± 0.017
45. ACGTGAAC  0.112 ± 0.051
46. AACAGGTA  0.126 ± 0.015
47. CTTTCACC  0.14 ± 0.034
48. AACAGGTC  0.14 ± 0.036
49. ATTTCACC  0.167 ± 0.058
50. ATGTGAAC  0.175 ± 0.039
51. TGATCACA  0.20944 ± 9.2e-05
52. GCTAACTA  0.212 ± 0.07
53. CCGTGAAA  0.222 ± 0.019
54. ACCATTCG  0.233 ± 0.04
55. ACTTGGCA  0.239 ± 0.015
56. AGCTGTTG  0.2441 ± 0.0021
57. CCGTGAAC  0.257 ± 0.04
58. AGCGTCAA  0.258 ± 0.0039
59. AGCGTTAA  0.265 ± 0.06
60. TCGTGAAA  0.279 ± 0.018
61. ATGTGAAA  0.287 ± 0.019
62. AATTCGCG  0.303 ± 0.035
63. CGCGTCAA  0.308 ± 0.0074
64. ATTTCACG  0.319 ± 0.026
65. CTCCACAC  0.341 ± 0.0092
66. TTGTGAAA  0.344 ± 0.027
67. CTGTGAAC  0.356 ± 0.0043
68. GTTTCACA  0.36 ± 0.027
69. GTTTCGCA  0.3685 ± 0.0028
70. CACCTATA  0.377 ± 0.018
71. GGCGTTAA  0.377 ± 0.024
72. ATTTCGCA  0.378 ± 0.0045
73. CTGTGAAA  0.384 ± 0.0085
74. CACCTATC  0.399 ± 0.0088
75. GCGTGAAC  0.405 ± 0.021
76. GGCGTCAA  0.4094 ± 0.001
77. AGGTGTTC  0.4091 ± 0.0032
78. CTTTCGCA  0.411 ± 0.015
79. ATTTCGCG  0.4125 ± 0.00097
80. ATTTCACA  0.426 ± 0.013
81. CACCTATG  0.429 ± 0.011
82. CTTTCACA  0.444 ± 0.0053
83. AGGTGTCC  0.45 ± 0.0092
84. GCGTGAAA  0.4552 ± 0.0024
85. AGGTGTTG  0.4891 ± 0.0019
86. GTGTGAAC  0.4888 ± 0.0019
